ELG1 DNA repair: inhibitors of ELG1-dependent DNA repair in HEK293T cells. 2.3% of 330,000 active. HEK293T ELG1-luciferase reporter, luminescence, 16 h; DNA damage induced by 5-fluorouridine. Potency, µM (series often up to 46.1 µM), for the others: top-dose activity change, negative = inhibition, usual class: inhibitors; also: potency is read from the fitted curve at half-maximal effect; nearly all actives have a fitted effect of over 55% in size
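Reporter activity after DNA damage by 5-fluorouridine is monitored. Compound-treated cells incubate 16 hr at 37 °C, then ONE-Glo is added for 30 min before luminescence reading.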
IL1B secr inh: blocks inflammasome-driven IL-1 beta release; AID 743279; 4.7% of 360,000 active; activity change, % at 57.5 µM; THP-1 LPS/ATP IL-1B secretion, AlphaLISA, 16 h; hits give low values; in the data active = activity change below about -50%; inconclusive = mostly about -30% to -49%
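Secreted IL-1B measured by AlphaLISA bead assay after 16 h compound exposure of THP-1 cells; compounds (final up to 57.5 uM) added 1 h before LPS (250 ng/mL) and ATP (1.25 mM) stimulation; lower signal means less secretion.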
TDP1 cell noCPT: qHTS for Inhibitors of human tyrosyl-DNA phosphodiesterase 1 (TDP1): qHTS in cells in absence of CPT. DT40 Tdp1-/- hTDP1 cells, no CPT, ATP luminescence, 48 h. Potency, µM (doses to about 46.2 µM), without a hit: at the highest dose activity change, negative = growth inhibition, actives largely listed as inhibitors. 15% of 420,000 active; also: potency is read from the fitted curve at half-maximal effect; nearly all actives have a fitted effect of over 55% in size
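Compound effects on proliferation are scored in DT40 Tdp1-/-;hTDP1 cells in the absence of CPT. ATP levels (CellTiter-Glo luminescence) are recorded after a ≥48 hr, 37 °C incubation.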
RORgamma inh: inhibitors of mouse ROR gamma transcriptional activity; Potency, µM (doses to about 53.6 µM), for the others: at the top dose activity change, negative = inhibition, actives largely listed as inhibitors; 5.4% of 310,000 active; Drosophila S2 Gal4-RORgamma UAS-luciferase reporter, 20 h; also: potency is read from the fitted curve at half-maximal effect; nearly all actives have a fitted effect of over 60% in size
Target sequence (P51450 whole entry, looked up, the tested form may be a part): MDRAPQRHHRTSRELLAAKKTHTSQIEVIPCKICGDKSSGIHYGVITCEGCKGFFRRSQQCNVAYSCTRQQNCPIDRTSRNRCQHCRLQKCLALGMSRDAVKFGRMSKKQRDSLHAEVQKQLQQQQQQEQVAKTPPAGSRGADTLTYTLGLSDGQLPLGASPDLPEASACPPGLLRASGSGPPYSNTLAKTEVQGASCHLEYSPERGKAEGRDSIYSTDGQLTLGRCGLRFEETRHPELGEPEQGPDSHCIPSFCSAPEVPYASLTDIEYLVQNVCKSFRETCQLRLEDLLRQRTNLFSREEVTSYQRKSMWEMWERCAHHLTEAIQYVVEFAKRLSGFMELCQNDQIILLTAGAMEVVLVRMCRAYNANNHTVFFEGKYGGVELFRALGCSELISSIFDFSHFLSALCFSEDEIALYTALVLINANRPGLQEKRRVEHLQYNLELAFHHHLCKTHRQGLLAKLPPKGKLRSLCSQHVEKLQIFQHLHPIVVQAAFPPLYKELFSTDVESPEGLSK
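Luciferase reporter read in Schneider cells carrying Gal4-RORγ (mouse) and UAS-Photinus luciferase; cells given compound 1 h before 700 uM copper sulfate induction, then incubated 20 h at ambient temperature.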
TDP1 cell CPT: growth inhibition of DT40 Tdp1-/-;hTDP1 cells with camptothecin (screen for TDP1 inhibitors); chicken DT40 Tdp1-/-;hTDP1 cells + 20 nM CPT, ATP luminescence, 48 h; Potency, µM (titrated, usually from 46.2 µM), inactives show at the top dose activity change, negative = growth inhibition, actives largely listed as inhibitors; 12% of 420,000 active; AID 686979; also: potency is read from the fitted curve at half-maximal effect; nearly all actives have a fitted effect of over 55% in size
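Chicken DT40 Tdp1-/- cells stably complemented with human TDP1 were seeded at 400 cells/well in medium containing 20 nM camptothecin, exposed to pin-transferred compounds, and grown at 37 °C for at least 48 hr. Viability was read as ATP luminescence.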
VP16 counter: Gal4-VP16 reporter inhibition counter-screen | Drosophila S2 Gal4-VP16 UAS-luciferase, luminescence, 20 h | Potency, µM (top dose mostly 53.6 µM), without a hit: top-dose activity, negative = inhibition, most hits filed as inhibitors | 3.5% of 310,000 active;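 also: Gal4-VP16 expression switched on by copper sulfate through the metallothionein promoter; potency is read from the fitted curve at half-maximal effect; nearly all actives have a fitted effect of over 50% in size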
Active calls of the source: *; ? = inconclusive; nt = no result shown; [ ] = dose if it differs, or a comment. In the library only some 21% were active in any assay of this set; here they are far more common. Unless noted, calls follow the shape of the dose curve; as a rule, active = well fitted curve in the direction sought with a large enough effect; inconclusive = small, poorly fitted or top-dose-only effect, or another doubt; inactive = no such curve, though single readings can be large; an effect the other way counts as inactive or inconclusive. % is scaled to controls: 0 for no effect and ±100 for the full control effect.

SMILES	ELG1 DNA repair	IL1B secr inh	TDP1 cell noCPT	RORgamma inh	TDP1 cell CPT	VP16 counter
COc1ccc(C(=O)Nc2cccc(-c3nc4cccnc4s3)c2C)c(OC)c1	nt	nt	12µM*	nt	21µM*	nt
Cc1cc(C)cc(N2CCn3c2nc2c3c(=O)n(C/C=C/c3ccccc3)c(=O)n2C)c1	nt	nt	-6%	nt	-3%	nt
Cc1c(NS(=O)(=O)c2cc(Br)cc3c2N(C(=O)C2CC2)CC3)c(=O)n(-c2ccccc2)n1C	15%	1	?	21%	-11%	5%
O=C(COCc1cc(-c2cccs2)on1)NCc1ccccc1Cl	nt	nt	-26%	nt	-19%	nt
Cc1ccc(S(=O)(=O)N[C@H](C(=O)N2CCC(C(=O)N[C@@H](CC(=O)O)C(=O)O)CC2)C(C)C)cc1	-18%	3	-5%	-15%	-7%	14%
COc1cccc2sc(N3CCN(C(=O)c4ccc([N+](=O)[O-])o4)CC3)nc12	?	-84*	18µM*	nt	21µM*	nt
CCN(CC)c1nc2cc(C)ccc2cc1/C=C(\C#N)C(N)=O	4%	-58*	?	-16%	?	-13%
COc1ccc(NC(=O)c2cccc(Cn3cc(Br)c([N+](=O)[O-])n3)c2)c(C)c1	?	22	18µM*	?	?	-28%
Cc1cc(C(=O)CSc2nc3ccccc3[nH]2)c(C)n1CC1CCCO1 (stereo unspecified)	?	-7	5.2µM*	?	7.3µM*	?
Fc1ccc(-c2csc(-c3nc(-c4ccc(Br)s4)cs3)n2)cc1	nt	nt	-20%	nt	10%	nt
N#Cc1cccnc1N1CCN(C(C(=O)NC2CCCC2)c2ccc(F)cc2)CC1 (stereo unspecified)	nt	0	?	nt	?	nt
COc1ccc(NS(=O)(=O)c2cccc(C(=O)N3CCN(Cc4ccc5c(c4)OCO5)CC3)c2)cc1	?	-25	?	nt	26µM*	nt
CCCCCNCc1ccc(Cl)cc1	0%	6	-13%	1%	17%	6%
CC1Cc2ccccc2N1C(=O)CSc1nncs1 (stereo unspecified)	10%	-5	-8%	nt	-13%	nt
CC1=CCC2C(=O)N(c3nc4ccccc4n3C)C(=O)C2C1 (stereo unspecified)	nt	12	-7%	3.5µM*	-2%	?
COc1ccc(S(=O)(=O)N2CCC[C@H]2C(=O)N2CCC[C@H]2C(=O)N(C)Cc2ccccc2)cc1C	nt	-17	-28%	nt	?	nt
CCc1cccc(CC)c1NC(=O)CSc1nc2ccc(N3C(=O)C4C(C3=O)[C@H]3C=C[C@@H]4C3)cc2s1 (stereo partly specified)	?	-6	8.2µM*	88%	?	-10%
COCCn1c(/C=C/c2ccccc2)nc2ccccc21	?	-2	?	11µM*	-22%	?
Cc1ccc(NC(=S)Nc2cccc3ccccc23)cc1	?	30	-12%	2µM*	-28%	5.6µM*
O=C(CC1C(=O)NCCN1C(=O)Nc1ccc(Cl)cc1)Nc1ccc(F)cc1 (stereo unspecified)	1%	-64*	-21%	31%	-29%	-6%
Nc1nc(SCc2ccccc2)c2ncn(Cc3ccccc3)c2n1	nt	-64*	?	nt	?	nt
CCN(CC)S(=O)(=O)c1ccc2nc(NC(=O)c3cccs3)sc2c1	?	23	?	-39%	?	-3%
Cc1ccc(O)c(NC(=S)NC(=O)/C=C/c2ccccc2)c1	4%	-14	-27%	-15%	24%	9%
CCCC[C@@H]1CC2=C(C(=O)OC(C)(C)O2)[C@@H](c2ccc(Cl)cc2)O1	nt	5	?	nt	?	nt
COc1ccccc1Nc1nc(-c2cccc([N+](=O)[O-])c2)nc2ccccc12	-9%	5	18µM*	1%	23µM*	-10%
SMILES	ELG1 DNA repair	IL1B secr inh	TDP1 cell noCPT	RORgamma inh	TDP1 cell CPT	VP16 counter
CCOc1ccc2noc3c2c1C(=O)c1ccccc1-3	?	9	-8%	-33%	6%	-18%
COc1cccc(N2CCN(c3ncnc4c3c(-c3ccccc3)cn4-c3ccc(C)cc3)CC2)c1	nt	nt	-1%	nt	3%	nt
Cc1ccc(CSc2ccc(S(=O)(=O)N3CCCC3)cn2)cc1	-5%	-1	-24%	nt	-13%	nt
CCOc1ccc2nc(SCC(=O)N3CCN(C(=O)c4ccco4)CC3)sc2c1	?	-13	12µM*	44%	?	6%
CCCCOc1ccc(C(=O)NNC(=S)NC(=O)CC)cc1	?	-96*	2.6µM*	-29%	4.6µM*	?
CCC1(c2ccc(Cl)cc2)NC(=S)N(c2ccc(C)cc2)N1 (stereo unspecified)	?	41	?	1.8µM*	?	1%
Cc1ccc([N+](=O)[O-])cc1S(=O)(=O)N(C(=O)c1ccncc1)c1ccc2oc3c(c2c1)CCCC3	6%	-1	-11%	-25%	-15%	-9%
COc1ccccc1N1CCN(C(=O)c2cc(C(C)(C)C)oc2C)CC1	?	-60*	21µM*	9%	?	0%
COc1ccc(CCN(C)C(=O)COc2cccc(-n3cnnn3)c2)cc1OC	8%	46	-3%	nt	11%	nt
CCOc1cc(N2CCOCC2)c(OCC)cc1NC(=O)COC(=O)c1cc2ccccc2cc1O	-7%	3	?	4%	?	2%
Cc1ccc(C)c(CN2CCC3(CCC(CNC(=O)c4ccnn4C)O3)CC2)c1 (stereo unspecified)	nt	nt	-28%	nt	-6%	nt
CCOC(=O)N1CCN(C(=S)NC2CCCCC2)CC1	7%	28	-12%	-10%	-22%	?
O=c1[nH]c(=S)[nH]c2nc[nH]c12	nt	nt	-6%	nt	8%	nt
CC(C)CN1CCC2(CC1)CCN(C(=O)c1cc(C(F)(F)F)cc(C(F)(F)F)c1)CC2	nt	nt	-2%	-8%	2%	-4%
Cc1cccc(N(Cc2ccccc2)C(=O)CCl)c1	-10%	-6	?	10µM*	2.3µM*	-25%
C/C(=N\Nc1nc(-c2cc(C)ccc2C)cs1)c1cc2c(ccc3ccccc32)oc1=O	1%	12	16µM*	?	?	-19%
CC(=O)N1CCN(c2nc(-c3cccs3)nc3ccccc23)CC1	-24%	-86*	?	-18%	-7%	-4%
Cc1cc(NC(=O)CN(C)S(=O)(=O)c2ccc3c(c2)CCC(=O)N3)ccc1Br	nt	nt	21µM*	nt	29µM*	nt
COc1ccc(S(=O)(=O)NNS(=O)(=O)c2ccc(OC)c(OC)c2)cc1OC	nt	29	-17%	nt	-12%	nt
COc1ccc(C2c3c(oc4ccc(Cl)cc4c3=O)C(=O)N2CCCN(C)C)cc1OC (stereo unspecified)	nt	nt	?	nt	-15%	nt
Nc1nc(=S)c2ncn(C3OC(CO)C(O)C3O)c2[nH]1 (stereo unspecified)	-11%	14	8.2µM*	-2%	4.1µM*	4%
CCC(C)(C)c1nnc(NC(=O)C2CCN(C(=O)c3ccco3)CC2)s1	1%	25	?	17%	21µM*	4%

Compound activity: PubChem BioAssay, National Center for Advancing Translational Sciences (NCATS)
